# Only some compounds are listed: those with a hit (about 3.4% of all), similar ones and a draw of the others.
# NF-kB neuron act: activators of NF-kB expression in neurons, primary screen, cell-based, HTS. hit rate 1.6% among 190,000. human neuronal cells, NF-kB reporter expression; stronger effect = higher value. fold change at 12.5 µM; in the data active = fold change above about 3.3
# ssDAF-12 act: S. stercoralis DAF-12 nuclear receptor activators, primary screen, cell-based, luminescence, HEK293, GRIP1 co-expression, lit1-tk-luc. Nuclear hormone receptor DAF-12 (Strongyloides stercoralis). hit rate 1% among 370,000. HEK293 ssDAF-12/GRIP1 lit1-tk-luc reporter; % of 3 µM dafachronic acid response. activation, % at 6.8 µM;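 active = activation above the mean over all tested compounds plus 3 SD, cut at about 0.9% in these data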;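 note: 0% = DMSO-only wells and 100% = 3 µM delta7-dafachronic acid wells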
# APP 5'UTR act: activators of APP 5'UTR luciferase reporter, primary screen, SH-SY5Y cells; SH-SY5Y APP 5'UTR luciferase reporter, luminescence; zero percent = DMSO vehicle wells; activation, % at 2 µM; hit rate 1% among 190,000;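 active = activation above a set limit, based on mean plus 3 SD of controls, cut at about 140% in these data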
# hcDAF12 agonist: H. contortus DAF-12 nuclear receptor activators, primary screen, cell-based, luminescence, HEK293, lit1-tk-luc reporter | hit rate 1.4% among 370,000 | HEK293 hcDAF-12 lit1-tk-luc reporter; 0% DMSO, 100% Δ7-dafachronic acid | activation, % at 6.8 µM;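 active = activation above the mean of all tested compounds plus 3 SD, cut at about 5.5% in these data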;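 note: 100% = response to 3 µM Δ7-dafachronic acid high control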
# hgDAF12 agonist: H. glycines DAF-12 receptor agonists, primary screen, cell-based, luminescence, HEK293, GAL4 fusion, UAS-luciferase | Nuclear hormone receptor DAF-12 (Heterodera glycines), GAL4 fusion | hit rate 1.8% among 370,000 | HEK293 GAL4-hgDAF12 UAS-luciferase reporter, agonist luminescence; normalized to butyrate control | AID 687014, 2013 | activation, % at 6.8 µM;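 active = activation above a cutoff set at the mean of all screened compounds plus 3 SD, cut at about 10% in these data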;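 note: 0% = DMSO wells and 100% = sodium butyrate wells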
# LXRb hcDAF ctr: LXR agonists, Gal4 luciferase reporter, confirmation, counter-screen for hcDAF-12 agonist project, cell-based, luminescence, HEK293, H. contortus campaign | shares compounds with hcDAF12 agonist | HEK293 Gal4-LXR tk-luc reporter, 24 h; normalized: DMSO 0%, positive control 100% | activation, % at 6.8 µM | 3,400 tested, under 10 active;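 active = mean percent activation of the reporter above a cutoff set as the average over tested compounds plus their standard deviation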
# Target sequence (P55055 whole entry, looked up, the tested form may be a part): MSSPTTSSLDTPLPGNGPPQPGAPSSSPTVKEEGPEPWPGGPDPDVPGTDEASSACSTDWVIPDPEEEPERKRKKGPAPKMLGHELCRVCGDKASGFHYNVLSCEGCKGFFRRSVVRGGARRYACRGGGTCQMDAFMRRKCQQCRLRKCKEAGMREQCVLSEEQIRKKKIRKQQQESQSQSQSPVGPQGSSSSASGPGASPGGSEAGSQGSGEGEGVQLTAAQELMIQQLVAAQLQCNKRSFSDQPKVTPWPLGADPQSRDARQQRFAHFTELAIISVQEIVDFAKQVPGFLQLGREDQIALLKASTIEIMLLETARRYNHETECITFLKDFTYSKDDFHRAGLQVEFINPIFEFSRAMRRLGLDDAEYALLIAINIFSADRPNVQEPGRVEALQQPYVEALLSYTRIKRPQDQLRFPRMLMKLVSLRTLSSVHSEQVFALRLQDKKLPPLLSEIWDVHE
# hcDAF12 conf: H. contortus DAF-12 receptor agonists, confirmation, cell-based, luminescence, HEK293, lit1-tk-luc, triplicate; shares compounds with hcDAF12 agonist; HEK293 hcDAF-12 lit1-tk-luc reporter; % of Δ7-dafachronic acid response; activation, % at 6.8 µM; hit rate 61% among 3,400;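 active = mean activation across triplicate tests above the threshold derived from the earlier primary screen, cut at about 5.5% in these data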;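 note: 0% = DMSO only wells and 100% = 3 µM Δ7-dafachronic acid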
# hgDAF12 conf: H. glycines DAF-12 receptor agonists, confirmation, cell-based, luminescence, HEK293, GAL4-LBD fusion | shares compounds with hgDAF12 agonist | HEK293 GAL4-hgDAF12 luciferase reporter, agonist mode; percent of butyrate response | activation, % at 6.8 µM | hit rate 80% among 3,300;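 active = mean activation over triplicate wells above the hit cutoff derived from the earlier primary screen, cut at about 11% in these data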;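 note: 0% = DMSO low control and 100% = 2 mM sodium butyrate high control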
# LXRb DAF12 ctr: LXR agonists, Gal4 luciferase reporter, confirmation, counter-screen for hgDAF-12 agonist project, cell-based, luminescence, HEK293, H. glycines campaign; shares compounds with hgDAF12 agonist; 24 h; activation, % at 6.8 µM; 3,300 tested, under 10 active;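 active = mean activation of the triplicate above a set limit carried over from the primary screen, none filed active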
# An asterisk follows results filed as active; / = not tested or not shown.
SMILES,NF-kB neuron act,ssDAF-12 act,APP 5'UTR act,hcDAF12 agonist,hgDAF12 agonist,LXRb hcDAF ctr,hcDAF12 conf,hgDAF12 conf,LXRb DAF12 ctr
O=C(Nc1ccc2c(c1)CCC2)c1cccc(F)c1,6.8*,0.8,169.7*,8.0*,18.9*,1.2,5.7*,13.9*,0.8
CCCC[C@@H]1C(=O)N2N=Cc3ccccc3[C@H]2N2N=Cc3ccccc3[C@@H]12,/,-1.6,/,-1.6,-1.0,/,/,/,/
CC(=O)Nc1ccc(-c2cn3cc(C)ccc3n2)cc1,5.93*,-0.1,149.4*,10.6*,18.5*,1.4,7.4*,11.4*,0.5
CN(/N=C/c1ccncc1)c1cnc2ccccc2n1,3.67*,1.5*,180.9*,6.6*,19.0*,0.9,10.3*,12.5*,0.7
Cc1cc(C(=O)C(=O)N(C)C)c(C)n1-c1ccc(Cl)c(Cl)c1,0.97,-1.4,3.2,-2.0,-3.6,/,/,/,/
CC(=O)Nc1cccc(/C(C)=N/NC(=O)c2cccs2)c1,1.24,0.1,7.0,6.7*,17.8*,0.1,0.9,0.9,0.1
O=C(NC(=S)Nc1ccc(N2CCOCC2)c(Cl)c1)c1cccs1,1.13,-0.8,73.0,0.3,6.3,/,/,/,/
O=C(Nc1ccc2ccccc2n1)c1ccc(Cl)cc1,/,0.7,/,10.1*,15.0*,1.7,7.0*,19.2*,0.8
Cc1ccc(OCCOc2c(Cl)cc(Cl)cc2Cl)c([N+](=O)[O-])n1,/,-1.2,/,1.8,7.5,/,/,/,/
O=c1cc(-c2ccc(O)c(O)c2)oc2c1ccc1ccccc12,/,-1.9,/,-1.6,-2.2,/,/,/,/
CN(C)c1ccc(/C=C/c2nnnn2-c2ccccc2)cc1,3.92*,0.2,131.9,11.0*,16.9*,1.1,6.1*,21.6*,0.9
Cc1c(C(=O)Nc2ccccc2)csc1-c1ccccc1,5.17*,1.7*,189.3*,8.1*,20.0*,2.3,6.5*,24.8*,1.2
Nc1cccc2c1C(=O)N(CCOc1ccc(F)cc1)C2=O,/,0.0,/,10.5*,16.8*,1.6,9.3*,17.6*,1.1
O=C(Nc1ccc2[nH]c(=S)sc2c1)Nc1ccccc1F,/,1.7*,/,7.4*,14.7*,1.8,8.0*,20.0*,1.0
CCOC(=O)CC(=O)CSc1nc(CC)c(C)cc1C#N,/,-1.4,/,-1.2,-0.1,/,/,/,/
COC(=O)[C@H](C)NC(=O)[C@@H]1CC=C[C@@H]2CCN(CCc3ccccc3)C(=O)[C@@H]21,/,-1.2,/,0.8,-0.3,/,/,/,/
CCc1ccc(OCC(=O)Nc2ccc(-c3nc4ccccc4o3)c(O)c2)cc1,1.62,-1.5,7.3,-0.1,0.2,/,/,/,/
CN1CCSc2ccc(C(=O)Nc3cc(F)ccc3F)cc21,/,1.1*,/,7.2*,19.7*,1.5,4.0,17.9*,0.9
COc1ccc(NC(=O)Nc2ccccc2C(=O)N2CCCC2)cc1OC,/,-1.0,/,-0.6,-1.7,/,/,/,/
CCCCN(C)C(=O)c1cc2cc3ccc(OC)cc3nc2s1,3.12,0.3,188.4*,7.0*,17.5*,1.4,7.1*,15.8*,1.0
Cc1nnc(SCC(=O)Nc2nsc(-c3ccc(C(C)(C)C)cc3)n2)s1,8.57*,0.6,146.8*,7.3*,27.0*,1.4,6.9*,19.1*,0.9
Nc1ccc(-c2nc3ccc(N)cc3s2)cc1,/,1.1*,/,7.5*,19.3*,1.5,8.3*,15.8*,1.1
Cc1cccc(NC(=O)CCS(=O)(=O)c2ccccc2)c1C,/,-1.1,/,-0.8,1.7,/,/,/,/
O=C(O)c1cccc(COc2ccc3c(c2)CCC3)c1,/,2.8*,/,10.1*,13.9*,1.6,11.9*,23.0*,1.2
c1ccc2c(C3=NNC(=NC4CC4)SC3)c[nH]c2c1,2.55,2.1*,119.2,14.2*,20.4*,1.8,7.6*,12.7*,0.9
SMILES,NF-kB neuron act,ssDAF-12 act,APP 5'UTR act,hcDAF12 agonist,hgDAF12 agonist,LXRb hcDAF ctr,hcDAF12 conf,hgDAF12 conf,LXRb DAF12 ctr
CN1CCC(N[C@@H](Cc2ccccc2)C(=O)NCCCc2ccccc2)(C(=O)NCCc2c[nH]c3ccccc23)CC1,/,-1.0,/,-1.2,1.5,/,/,/,/
N#C/C(=C\c1ccc(N2CCOCC2)o1)c1ccccc1,1.9,-1.6,27.6,-0.8,-2.2,/,/,/,/
Cc1ccc(/C=N/NC(=O)c2cc3c(ccc4ccccc43)o2)o1,/,-0.6,/,-2.2,0.5,/,/,/,/
CN(CC#Cc1ccccc1)C(N)=NC(=O)/C=C/c1ccccc1,/,-2.2,/,-2.4,-2.5,/,/,/,/
O=C(Cc1ccccc1F)Nc1nnc(-c2cccnc2)s1,/,-0.9,/,0.8,1.5,/,/,/,/
CCOC(=O)/C(=N\Nc1ncnc2ccccc12)c1ccc(OC)cc1,/,2.4*,/,16.8*,18.3*,1.6,11.5*,17.3*,1.0
COc1ccc(C(=O)NC2=Nc3ccccc3N=C(C)C2c2ccccc2)cc1 (configuration not stated),/,0.9*,/,8.9*,59.2*,0.2,0.7,38.7*,0.2
C[C@@H]1CCCN1c1ccc2c(c1)O[C@H]1CCN(C1)S2(=O)=O,/,-0.5,/,-2.5,2.5,/,/,/,/
C[C@H](O)[C@@H]1CN2CCc3c([nH]c4c(-c5ccc6c(c5)OCO6)cccc34)[C@@H]2C[C@@H]1N(C)C(=O)NC1CCCCC1,/,-1.4,/,-1.1,-2.6,/,/,/,/
O=C(CSc1ncnc2ccccc12)c1cccs1,4.57*,2.4*,139.2*,15.8*,19.4*,1.0,8.8*,16.6*,0.9
Cc1ccc(-n2nnc(-c3cccnc3)n2)cc1,/,-0.2,/,1.9,8.9,/,/,/,/
O=C(Nc1nc2ccccc2[nH]1)c1cccc(F)c1,/,2.3*,/,13.2*,16.9*,1.7,12.2*,17.5*,0.9
C(=N\Nc1nc2ccccc2s1)/c1cccs1,7.07*,3.3*,212.2*,20.3*,16.4*,2.0,17.4*,23.8*,1.2
COc1nc(-c2ccccc2)ccc1-c1noc(-c2cccs2)n1,/,-0.1,32.6,0.4,2.1,/,/,/,/
